# The panel holds about 79,000 compounds, 15% with a hit somewhere; the sample as a whole holds those more often. Unmarked numbers belong to inactive results. Active and inactive are the calls of the source. No stated cut-off is given here; in the data, active means growth inhibition above about 70%; inactive means the rest.
# Columns and labels:
# [1] = NCI Yeast Anticancer Drug Screen. Data for the rad50 strain (AID 155);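 further: 0% = growth of vehicle-only cultures of the same strain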; details: S. cerevisiae rad50 strain growth inhibition, stronger effect = higher value
# Summary of the method: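 Yeast carrying a defined DNA repair defect were exposed to test compounds, and growth was compared with vehicle-treated controls to give percent inhibition.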
# [2] = NCI Yeast Anticancer Drug Screen. Data for the mec2-1 strain (AID 157); details: S. cerevisiae mec2-1 strain, stronger effect = higher value
# Summary of the method: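 Each compound was tested on mec2-1 yeast, a strain altered in DNA damage repair or cell cycle control. Growth inhibition is reported relative to vehicle.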
# [3] = NCI Yeast Anticancer Drug Screen. Data for the sgs1 mgt1 strain (AID 161);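 further: 0% = growth of cultures given vehicle only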; details: S. cerevisiae sgs1 mgt1 strain, stronger effect = higher value
# Summary of the method: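 Genetically altered yeast, compound exposure, growth inhibition relative to vehicle.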
# [4] = NCI Yeast Anticancer Drug Screen. Data for the cln2 rad14 strain (AID 165);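 further: 0% = growth equal to vehicle treated cultures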; details: S. cerevisiae cln2 rad14 strain, stronger effect = higher value
# Summary of the method: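 Test compounds were added to cln2 rad14 yeast cultures; inhibition of growth was then determined by comparison with vehicle treatment.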
# [5] = NCI Yeast Anticancer Drug Screen. Data for the bub3 strain (AID 167); details: S. cerevisiae bub3 mutant strain, stronger effect = higher value
# Summary of the method: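 Compounds were applied to a genetically altered yeast strain carrying a cell-cycle control defect. Growth inhibition was scored against vehicle-treated controls.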
# [6] = NCI Yeast Anticancer Drug Screen. Data for the mlh1 rad18 strain (AID 175); details: S. cerevisiae mlh1 rad18 strain growth inhibition, stronger effect = higher value
# Summary of the method: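 Inhibition values reflect reduced growth of mutant yeast versus vehicle-treated controls following compound exposure; the mutations affect DNA damage repair.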
# [7] = at 5.0 µM (retest, dose inferred, filed as 0.5)
# [8] = at 50.0 µM (retest, dose inferred, filed as 5.0)
Structure (SMILES),"growth inhibition [1, 7]","growth inhibition [1, 8]",growth inhibition ([1]; at 50.0 µM),"growth inhibition [2, 7]","growth inhibition [2, 8]",growth inhibition ([2]; at 50.0 µM),"growth inhibition [3, 7]","growth inhibition [3, 8]",growth inhibition ([3]; at 50.0 µM),"growth inhibition [4, 7]","growth inhibition [4, 8]",growth inhibition ([4]; at 50.0 µM),"growth inhibition [5, 7]","growth inhibition [5, 8]",growth inhibition ([5]; at 50.0 µM),"growth inhibition [6, 7]","growth inhibition [6, 8]",growth inhibition ([6]; at 50.0 µM)
Cc1ccc(S(=O)(=O)N/N=C/c2cc(I)cc([N+](=O)[O-])c2O)cc1,17%,91% (active),89.3% (active),13%,92% (active),95.8% (active),23%,93% (active),97.7% (active),9%,94% (active),91.3% (active),8%,97% (active),88.8% (active),21%,94% (active),96.5% (active)
CCOC(=O)CN1CCCC(C(=O)CC2(O)C3(Cl)C4(Cl)C5(Cl)C(Cl)(Cl)C6(Cl)C4(Cl)C2(Cl)C6(Cl)C53Cl)C1 (stereo not given),62%,98% (active),52.5%,54%,99% (active),49.9%,61%,99% (active),55%,36%,99% (active),71.2% (active),59%,99% (active),48.5%,87% (active),99% (active),50.3%
CN(C)C(=S)SC1(CN2CCOCC2)COc2c(Cl)cc(Cl)cc2C1=O (stereo not given),1%,97% (active),90.4% (active),3%,96% (active),76.2% (active),3%,97% (active),95.3% (active),6%,96% (active),75% (active),5%,96% (active),79.3% (active),1%,97% (active),89.5% (active)
Oc1ccc(C(c2ccccc2)(c2ccccc2)c2ccccc2)cc1O,-8%,99% (active),98.2% (active),-2%,100% (active),98.7% (active),-4%,99% (active),98.3% (active),0%,97% (active),97.4% (active),-4%,99% (active),98% (active),0%,99% (active),98% (active)
CC12CC(Sc3ccccc3N1)c1ccccc1O2 (stereo not given),37%,54%,42.2%,28%,46%,25.3%,43%,80% (active),51.8%,33%,40%,27.4%,40%,73% (active),76.3% (active),40%,73% (active),44.5%
Cc1ccc(S(=O)(=O)c2cc(O)c(O)c3ccc(Br)cc23)cc1,13%,97% (active),79.5% (active),9%,98% (active),98.5% (active),16%,98% (active),92.9% (active),-1%,97% (active),95.4% (active),-4%,97% (active),83.8% (active),9%,97% (active),97.9% (active)
CCC(C)SC1SCC2C(=O)N(C)C3(CC3C)C(=O)OCC(NC(=O)c3nc4ccccc4cc3O)C(=O)NC(C)C(=O)N(C)C1C(=O)N(C)C1(CC1C)C(=O)OCC(NC(=O)c1nc3ccccc3cc1O)C(=O)NC(C)C(=O)N2C (stereo not given),98% (active),89% (active),89.7% (active),99% (active),92% (active),91.9% (active),80% (active),93% (active),92.4% (active),79% (active),94% (active),88.7% (active),75% (active),93% (active),91.2% (active),94% (active),84% (active),89.8% (active)
CN(C)C1CCC2C3CC=C4CC(OC=O)CCC4(C)C3CCC21C (stereo not given),-1%,48%,71.2% (active),2%,42%,17.3%,2%,60%,65.5%,17%,83% (active),76.4% (active),0%,86% (active),48.8%,-11%,52%,45.7%
O=C(O)c1nc2cc(C(F)(F)F)ccc2nc1Nc1ccc(Cl)c(Cl)c1,23%,77% (active),86% (active),19%,90% (active),80.3% (active),-16%,52%,48.8%,-7%,85% (active),76.5% (active),16%,64%,55.1%,19%,87% (active),79.1% (active)
COc1cc(C/C=C/c2ccccc2)c(OC)cc1O,18%,30%,63.6%,18%,24%,61.7%,15%,37%,54.4%,18%,29%,76% (active),20%,29%,64.8%,17%,35%,48.5%

# Source: PubChem BioAssay (NCI)
